The sample as a whole holds a higher share of hits than the screen did.
VHR inh color: blocks the human dual specificity phosphatase VHR1. P51452. recombinant VHR phosphatase, colorimetric substrate read-out. inhibition, % at 20 µM. 50,000 compounds, 0.7% hits; in the data active = inhibition above about 60%
Target sequence (P51452 whole entry, looked up): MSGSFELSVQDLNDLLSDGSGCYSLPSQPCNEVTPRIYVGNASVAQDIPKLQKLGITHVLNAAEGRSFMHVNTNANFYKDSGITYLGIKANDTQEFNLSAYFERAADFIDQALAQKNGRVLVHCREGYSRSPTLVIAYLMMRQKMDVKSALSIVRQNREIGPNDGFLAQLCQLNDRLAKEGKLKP
The depositor's hits bear a star.

SMILES | VHR inh color
CCOC(=O)c1c(NC(=O)C2C3CCC(O3)C2C(=O)O)sc2c1CCC(CC)C2 (stereo unspecified) | -0.1
Cc1ccc(S(=O)(=O)/N=C2\C=C(n3cnc4ccccc43)C(=O)c3ccccc32)cc1 | 18.1
CCOC(=O)C1=C(O)/C(=C/c2ccccc2)SC1=Nc1ccccc1 | -1.6
CC(=O)NC1=NC(=O)/C(=C\c2ccc(Br)o2)S1 | 81.3*
CN(Cc1ccccc1)C1CC(=O)N(c2ccc(F)cc2)C1=O (stereo unspecified) | 4.1
O=C(NC(=S)Nc1ccc2oc(-c3ccc(-c4ccccc4)cc3)nc2c1)c1ccco1 | -4.3
Cc1ccc(N=Cc2c(C)[nH]c3ccccc23)cc1I | 2.7
COc1cc(C=C2C(=O)c3ccccc3C2=O)ccc1OCc1ccc(F)cc1 | 10.6
COc1cc(OC)c(C2SCCN2S(=O)(=O)c2ccc3cccc4c3c2CC4)cc1OC (stereo unspecified) | 16.0
COc1ccc(S(=O)(=O)N2CCN(Cc3cccc4ccccc34)CC2)cc1 | 8.3
COc1ccc(N2C(=O)NC(=O)/C(=C/c3ccc(I)o3)C2=O)cc1 | 106.7*
COC(=O)c1ccccc1NC(=O)COc1ccc2ccccc2c1 | -8.0
O=C1NC(=S)N(c2ccc(Br)cc2)C(=O)/C1=C/C=C/c1ccccc1 | 24.3
Cc1ccc(C#N)c(SCC(N)=O)n1 | 4.6
CC(=O)Nc1c(-c2ccccc2)c(C)nn1Cc1ccccc1 | -12.8
CCN1C(=O)/C(=C/c2ccc(N3CCCC3)cc2)C(=O)NC1=S | 33.0
Cc1cc(Br)ccc1N1C(=O)/C(=C/c2cccs2)C(=O)NC1=S | 102.4*
O=C1NC(=S)N(c2ccc(F)cc2)C(=O)/C1=C/c1ccc(Br)o1 | 94.5*
COc1cc(C(=O)N/C(=C/c2ccc(Br)cc2)C(=O)NC(C)C(=O)O)cc(OC)c1OC (stereo unspecified) | -18.5
CCOc1ccc2oc(-c3ccccc3)c(C(=O)O)c2c1 | -21.4
COc1cccc(N2C(=O)NC(=O)/C(=C/C=C/c3ccccc3[N+](=O)[O-])C2=O)c1 | 20.8
Cc1cc(/C=N/Nc2ccc([N+](=O)[O-])cn2)c(C)n1-c1ccc(F)cc1 | 87.4*
CC(=O)c1cccc(NC(=O)c2ccc(-c3ccc(Cl)cc3Cl)o2)c1 | 109.2*
O=C1NC(=S)NC(=O)C1=Cc1ccc(-c2ccc([N+](=O)[O-])cc2Br)o1 | 64.2*
O=S(=O)(c1ccc2c(c1)OCCO2)N1CCCCCC1 | -21.4
SMILES | VHR inh color
COc1cc(C2CC(=O)Nc3c2cc(Br)c2ccccc32)cc(OC)c1OC (stereo unspecified) | 3.5
CN(C)CCCN1C(=O)CSC1c1cccc([N+](=O)[O-])c1 (stereo unspecified) | -32.6
O=C1S/C(=C/c2ccccc2)C(=O)N1CN1CCCCC1 | -3.9
CCc1ccc(NC(=O)CN(c2ccc(C)cc2)S(=O)(=O)c2ccccc2)cc1 | 0.9
CCOc1ccccc1NC(=O)c1ccccc1 | -15.2
O=C(Nc1ccccc1C(F)(F)F)c1ccc(-c2cc(Cl)ccc2Cl)o1 | 112.3*
Cc1cc(/C=N/n2cnnc2)c(C)n1-c1ccc(F)cc1 | -5.0
S=C(Nc1ccc2c(c1)oc1ccccc12)Nc1cccc2ccccc12 | 105.7*
Cc1ccc(/C=C(\C#N)c2nc(-c3ccc(C)c(C)c3)cs2)o1 | 59.7
CCOc1ccc(NC(=S)NC(NC(=O)C(c2ccccc2)c2ccccc2)C(Cl)(Cl)Cl)cc1 (stereo unspecified) | -4.9
COc1ccccc1C=C1C(=O)NC(=S)N(c2ccccc2F)C1=O | 9.3
COC(=O)c1c(N)sc2c1CCC(c1ccccc1)C2 (stereo unspecified) | 11.5
CCOC(=O)c1c(NC(=O)c2ccco2)sc2c1CCC(CC)C2 (stereo unspecified) | 73.3*
Cc1cc(NC(=O)C(C)C)ccc1NC(=O)c1cccs1 | 7.8
COc1ccc(C(=O)/C=C/Nc2ccc(Br)c(Cl)c2)cc1 | -20.6
COC(=O)c1ccc(/C=C2\C(=O)NC(=S)N(c3ccc(Br)cc3C)C2=O)cc1 | 9.2
CCN1C(=O)/C(=C\c2ccc(-c3cccc(Cl)c3)o2)SC1=S | -5.3
c1ccc(NC2=Nc3cccc4cccc2c34)cc1 | -9.2

From PubChem
